Compound activity deposited in PubChem by several laboratories.
An excerpt weighted towards active compounds, which were near 3.1% of everything screened.
MEKK2 WT-MEK5 – modulators of MEK5 binding to wildtype MEKK2, primary screen, biochemical, multiplex bead flow cytometry, Alexa488-MEK5 | Alexa488-MEK5 binding to MEKK2 WT; actives lie on both sides | binding response (% of control), % at 10 µM | hit rate 1.1% among 290,000; in the data active means binding response below about 67% or above about 130%
PREPL inh – PREPL enzyme inhibitors, primary screen, biochemical, fluorescence polarization. recombinant PREPL, fluorescence polarization activity-based probe. inhibition, % at 5.96 µM. hit rate 0.68% among 320,000. AID 2751, 2010; in the data active means inhibition above about 43%
MEKK3 PB1 HTS – modulators of MEKK3-MEK5 PB1 binding, primary screen, biochemical, wildtype MEKK3, multiplex bead flow cytometry, Alexa488-MEK5; binding response (% of control), % at 10 µM; bead-based flow cytometry, Alexa488-MEK5 binding to MEKK3; actives lie on both sides; 0 = blocked by unlabeled MEK5, 100 = vehicle; hit rate 1.4% among 290,000; AID 1529, 2009; Mitogen-activated protein kinase kinase kinase 3 (Homo sapiens), Q99759;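 active means binding response more than 3 SD above or below the average of its plate-row segment, actives on both sides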;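 further: Alexa488 bead fluorescence after subtracting the streptavidin-only scavenger bead signal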
ATG4B inh – ATG4B protease inhibitors, primary screen, biochemical, fluorescence, uHTS; AID 504462, 2011; ATG4B cleavage of LC3-PLA2, NBD-HPC fluorescence, 1 h; Cysteine protease ATG4B (Homo sapiens), Q9Y4P1; hit rate 0.51% among 340,000; inhibition, % at 8.33 µM; in the data active means inhibition above about 40%
Target sequence (Q9Y4P1 whole entry, looked up): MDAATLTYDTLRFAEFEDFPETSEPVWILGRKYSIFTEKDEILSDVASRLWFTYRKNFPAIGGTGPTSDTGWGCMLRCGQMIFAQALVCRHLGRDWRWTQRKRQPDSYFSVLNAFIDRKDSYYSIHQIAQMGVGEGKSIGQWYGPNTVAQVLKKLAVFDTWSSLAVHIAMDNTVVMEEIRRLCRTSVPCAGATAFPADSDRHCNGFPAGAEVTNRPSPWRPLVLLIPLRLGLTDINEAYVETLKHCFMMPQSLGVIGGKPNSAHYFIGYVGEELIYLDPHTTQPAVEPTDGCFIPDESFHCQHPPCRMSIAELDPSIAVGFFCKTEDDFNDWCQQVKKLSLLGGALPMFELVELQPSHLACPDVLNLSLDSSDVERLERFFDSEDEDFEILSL
MEKK2mut PB1 HTS – MEK5 binding signal on mutant MEKK2 PB1, primary screen, biochemical, multiplex bead flow cytometry, Alexa488-MEK5 | AID 1530, 2009 | Alexa488-MEK5 binding to MEKK2 mutant | percent response, % at 10 µM | hit rate 0.35% among 290,000; in the data active means percent response above about 24%, passing the limit was not always enough
UBC13 inh – UBC13 polyubiquitin chain formation inhibitors, primary screen, biochemical, TR-FRET, uHTS | Ubiquitin-conjugating enzyme E2 N (Homo sapiens), P61088 | inhibition, % at 20 µM | hit rate 0.47% among 330,000 | AID 485273, 2010; in the data active means inhibition above about 45%, passing the limit was not always enough
Target sequence (P61088 whole entry, looked up): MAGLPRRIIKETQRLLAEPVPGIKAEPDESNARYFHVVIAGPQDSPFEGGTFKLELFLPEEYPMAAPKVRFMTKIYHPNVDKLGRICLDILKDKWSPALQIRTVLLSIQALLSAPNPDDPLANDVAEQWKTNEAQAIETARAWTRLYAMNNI
MEKK2wt confirm – modulators of MEK5 binding to wildtype MEKK2, confirmation, biochemical, single concentration, multiplex bead flow cytometry | shares compounds with MEKK3 PB1 HTS | Alexa488-MEK5 binding to MEKK2 WT; actives lie on both sides | binding response (% of control), % at 10 µM | hit rate 2.4% among 5,900 | AID 1892, 2009; in the data active means binding response below about 16% or above about 210%; inactive means in between
MEKK2mut confirm – mutant MEKK2 PB1-MEK5 binding signal retest – biochemical, single concentration, multiplex bead flow cytometry, confirmation; shares compounds with MEKK3 PB1 HTS; Alexa488-MEK5 binding to MEKK2 mutant; percent response, % at 10 µM; hit rate 2% among 5,900; AID 1893, 2009; in the data active means percent response mostly above about 71%, no sharp cut-off; inactive means mostly below about 38%;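 further: higher means compound restores mutant binding toward wildtype level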
MEKK3-MEK5 inh – MEKK3 wild-type PB1 binding to MEK5, inhibitors, confirmation, biochemical, bead multiplex flow cytometry, single concentration, wildtype; shares compounds with MEKK3 PB1 HTS; Alexa488-MEK5 binding to MEKK3; stronger effect = lower value; binding response (% of control), % at 10 µM; hit rate 1.8% among 5,900;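 active means binding response below 72% of control, or above a set upper limit, though filed actives all read lower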
A number is an active result; - = inactive; ? = inconclusive; . = not tested or not shown; [ ] = dose if it differs, or a comment.

SMILES	MEKK2 WT-MEK5	PREPL inh	MEKK3 PB1 HTS	ATG4B inh	MEKK2mut PB1 HTS	UBC13 inh	MEKK2wt confirm	MEKK2mut confirm	MEKK3-MEK5 inh
Cc1ccc(C(=O)CSc2ncnc3sc4c(c23)CCCC4)cc1	-7.0[inhibitor]	-	0.0[inhibitor]	-	-	-	-	-	-
CCOC(=O)C(NC(=O)CCl)(Nc1sc(C)c(CC)c1C#N)C(F)(F)F (stereo unspecified)	-	-	147	-	-	-	-	-	-
COCCNC(=O)CN(c1cc(Cl)ccc1OC)S(=O)(=O)c1ccc(C)c([N+](=O)[O-])c1	-	-	128	-	-	-	12[inhibitor]	-	71
Cc1ccc2nc(N(CCCN(C)C)C(=O)c3ccc(Br)s3)sc2c1	169	-	-	-	-	-	-	-	-
COc1ccc(C(=O)C[n+]2cccc3cc(OC)ccc32)cc1	-	-	-	-	-	-	.	.	.
COc1ccc2cc3cc(C(=O)NC(C)C)oc3nc2c1	-	-	124	-	-	-	-	-	-
O=C(c1ccccc1)N(Cc1ccco1)C1CCS(=O)(=O)C1 (stereo unspecified)	-	-	-	-	-	-	.	.	.
Cc1cc(SCC(=O)N(C)C2CCCCC2)nc2ccccc12	.	-	.	-	.	?	.	.	.
CC(=O)N1c2ccccc2C(=O)C1N(C)c1ccc(C)cc1 (stereo unspecified)	-	-	-	-	-	-	.	.	.
Cc1cccc(S(=O)(=O)c2c(N)n(-c3ccccc3)c3nc4ccccc4nc23)c1	-	-	138	-	-	-	-	-	-
CC(C)CC(=O)Nc1ccc(Oc2ccc3c(c2)C(=O)NC3=O)cc1	-	-	-	-	-	-	.	.	.
CN(c1ccc(C(=O)COC(=O)C2CC2)cc1)S(C)(=O)=O	.	-	.	-	.	-	.	.	.
Cc1cc(/N=C/C=C2/N(C)c3ccccc3C2(C)C)n(CCC#N)n1	.	.	.	-	.	.	.	.	.
O=C1C2C(C(=O)N1c1ccccc1)N1CCCN1C2c1ccccc1 (stereo unspecified)	-	-	-	-	-	-	.	.	.
O=C(Nc1nc(-c2cc3ccccc3oc2=O)cs1)c1ccco1	-	-	-	-	-	-	.	.	.
CN(CCOc1ccc(-c2ccn(S(=O)(=O)c3c(Cl)cccc3Cl)n2)cc1)c1ccccn1	-	-	-	-	-	-	.	.	.
COc1ccc(-c2csc(NC(=O)c3ccccc3F)n2)cc1	-	-	-	-	-	-	.	.	.
CCc1ccc(C(C(=O)NCCOC)N(C(=O)Cn2nnc3ccccc32)c2cccnc2)cc1 (stereo unspecified)	2.0[inhibitor]	-	2.0[inhibitor]	-	-	-	-	-	-
CCOC(=O)c1ccc(NC(=O)CNC(=O)C23CC4CC(CC(C4)C2)C3)cc1	-	-	-	-	-	-	.	.	.
O=C(CC1S/C(=N/N=C/c2cccs2)NC1=O)Nc1ccc(Cl)cc1 (stereo unspecified)	-	-	-	-	-	-	.	.	.
CSc1cccc(CN2CCC(CO)(Cc3cccc(C(F)(F)F)c3)CC2)c1	138.0	-	-	-	-	-	-	-	-
CCOc1ccc(N(CC(=O)Nc2cccc(Cl)c2)S(=O)(=O)c2c(C)noc2C)cc1	155	-	-	-	-	-	-	-	-
O=C(O)C(Cc1cc(Cl)ccc1Cl)Sc1nc2ccccc2[nH]1 (stereo unspecified)	-	-	135	-	-	-	-	-	-
Cc1nn(CC(=O)NC(C)C)c(C)c1[N+](=O)[O-]	-	-	69[inhibitor]	-	-	-	-	-	-
CC1CCC(C(C)C)C(OC(=O)COC(=O)c2cccn2C)C1 (stereo unspecified)	-	-	-	-	-	-	.	.	.
SMILES	MEKK2 WT-MEK5	PREPL inh	MEKK3 PB1 HTS	ATG4B inh	MEKK2mut PB1 HTS	UBC13 inh	MEKK2wt confirm	MEKK2mut confirm	MEKK3-MEK5 inh
O=C(Nc1ccc2c(c1)OCO2)c1ccc(NC2CC2)c([N+](=O)[O-])c1	-	-	151	-	-	-	-	-	-
CCOc1ccccc1NC(=O)CSc1nc2nc(-c3cccs3)cc(C(F)(F)F)c2c(=O)[nH]1	59.0[inhibitor]	-	73.0[inhibitor]	-	-	-	-	-	-
COc1cccc(CNCC(O)(c2ccc(Cl)cc2)c2ccc(Cl)cc2)c1	158	-	-	-	-	-	-	-	-
COc1ccc(/C=N\NC(=O)CNC(=O)C(c2ccccc2)c2ccccc2)cc1[N+](=O)[O-]	-	-	143	-	-	-	-	-	-
CC(C)(C)c1ccc(CNc2ccc([N+](=O)[O-])cn2)cc1	-	-	145	-	-	.	-	-	-
Fc1ccccc1-c1csc(=Nc2cccnc2)n1CC1CCCO1 (stereo unspecified)	-	-	-	-	-	-	.	.	.
COc1ccc(/C=N/NC(=O)C(=O)/C=C2\NC3(CCCC3)Cc3ccccc32)cc1	-	-	-	-	-	-	.	.	.
O=C1CCCc2c1[nH]c1ccccc21	-	-	128	-	-	-	-	-	-
CCCNc1nc(C)cc(-c2cc(C(=O)NC3CCCC3)on2)n1	-	-	-	-	-	-	.	.	.
Cc1ccc(C(=O)Nc2cccnc2)cc1S(=O)(=O)N1CCOCC1	-	-	129	-	-	-	-	-	-
Cc1cccnc1NC(=O)c1csnn1	30.0[inhibitor]	-	65.0[inhibitor]	-	-	-	-	-	-
OC1CCCN(Cc2ccc3ccc4cccc5ccc2c3c45)C1 (stereo unspecified)	140	-	-	-	-	-	-	-	-
COCc1cc(C)nc(SCC(=O)N2CCC(C)CC2)c1C#N	8.0[inhibitor]	-	6.0[inhibitor]	-	-	-	-	-	-
Clc1cccc(/C=N/Nc2ncnc3ccccc23)c1	-	-	-	-	-	-	.	.	.
CCOc1ccc(OCC(=O)Nc2ccc(OC)cc2[N+](=O)[O-])cc1	-	-	37[inhibitor]	-	-	-	-	-	-
